Experimental findings from PubChem BioAssay AID463173 (ICCB-Longwood Screening Facility, Harvard Medical School, 2010) are described below.

Each structure is given as a SMILES string. Screen size: about 52,000 compounds; about 4,300 (8.3%) were called active. This is one part of a sample in which actives are shown more often than they occur. Values without a mark were called inactive. Rule as the data show it: active = survival mostly below about 52% (no sharp cut-off); inactive = mostly above about 56%.

For this test, the system named is DeltatarO mutant. The test is described as follows: S. aureus survival, RN4220 and DeltatarO strains – OD600, teichoic acid synthesis inhibitors, primary screen (AID 463173). The note with it: S. aureus RN4220 wild type/DeltatarO growth, OD600, 18 h, active compounds read low, screened at 18.75 µg/mL (by protocol).
On to `CC1=C(C(=O)Nc2ccc(C)cc2C)C(c2cc(Br)ccc2F)n2ncc(C(=O)Nc3ccc(C)cc3)c2N1` (stereo unspecified), for which the survival is 89%.
For the molecule `CCC(=O)N1CCc2cc(Br)cc(S(=O)(=O)NCCc3cccc(C)c3)c21`, the survival was 102%.
As to `CCCCNc1sc(S(=O)(=O)CCC)nc1S(=O)(=O)c1ccc(C)cc1`, the survival is 86%.
For `Cc1ccc2oc(-c3cc(NC(=O)c4cccs4)cc(C)c3O)nc2c1`, the survival was 138%.
On to `CCOc1ccc2nc(NC(=O)c3cc(=O)c4ccc(C)cc4o3)sc2c1`, for which the survival was 25% (active).
The figure for `COc1cccc(CNC(=O)CN2C(=O)N(c3ccc(C)cc3C)S(=O)(=O)c3ccccc32)c1OC` is 65%; for `O=C(Nc1cccc(C(F)(F)F)c1)c1cc(-c2ccc3c(c2)OCCO3)on1` it is 116%; for `Cc1ccc(-c2cc(C(=O)N(Cc3ccc(C(C)(C)C)cc3)Cc3ccco3)no2)cc1` it is 113%.
Turning to `N#C/C(=C/c1ccc(N2CCCCC2)o1)C(=O)NCCc1c[nH]c2ccccc12`, the survival was 76%.
Take `CCc1c(C)sc2c1CCN(C(=O)Nc1ccc(F)c(Cl)c1)C2c1ccc(F)cc1` (stereo unspecified): the survival is 46% (active).
Take `CCOC(=O)c1csc2c1CCC/C2=N/OC(C)=O`: the survival is 86%.
In the case of `COc1ccc(-c2nc(C)c(CCNC(=O)c3cccc(C)c3)s2)cc1OC`, the survival was 86%.
With `CCCCNc1nc(Oc2ccc(OCC)nn2)nc(N2CCOCC2)n1`, the survival is 77%.
Consider `COc1ccccc1CNC(=O)CCc1c(C)nc2cc(-c3ccccc3OC)nn2c1C`, for which the survival was 58%.
On to `COc1ccc(CNC(=O)Cn2nc(N3CCN(c4ccccc4)CC3)ccc2=O)c(OC)c1`, for which the survival is -2% (active).
As to `COc1cccc(-c2nnc(-c3ccccc3NC(=O)c3ccc(F)cc3F)o2)c1`, the survival is 78%.
The figure for `Cn1cc(C(=O)N2CCN(c3cccc(C(F)(F)F)c3)CC2)c2c3ccccc3n(C)c2c1=O` is 20% (active); for `CCc1cccc(NC(=O)c2ccc(NC(=O)N3CCSc4ncccc43)cc2)c1` it is -1% (active).
The figure for `Fc1ccc(CNc2cc(-c3ccccc3)nc3nncn23)cc1` is 17% (active).
To `COc1cccc(-n2cc(C(=O)Nc3ccccc3C(N)=O)c3ccccc3c2=O)c1` belongs 67%; to `Cc1c(C)n(Cc2ccc(F)cc2)c2ccc(C(=O)N3CCN(c4ccc(Cl)cc4)CC3)cc12`, 83%; to `COc1ccc(C(=O)Nc2ccc3oc(-c4cccnc4)nc3c2)cc1OC`, 62%.
For the molecule `COc1ccc(OC)c(NC(=O)CSC2=Nc3ccccc3C3=NC(CCC(=O)NCc4ccco4)C(=O)N23)c1` (stereo unspecified), the survival was 78%.
The figure for `CC(C)(C)OC(=O)N1CCC(c2c(C(=O)N3CCN(c4ccccn4)CC3)cnn2-c2ccc(F)cc2F)CC1` is 79%; for `COc1ccccc1CCNC(=O)c1cccn1-c1nnc(N2CCCCC2)s1` it is 95%.
Take `CCC(C)Sc1oc(-c2ccco2)nc1S(=O)(=O)c1ccc(Cl)cc1` (stereo unspecified): the survival was 49% (active).
The figure for `COc1ccc(NC(=O)C(NC(=O)/C=C\c2ccc3c(c2)OCO3)c2ccc(OC)cc2)cc1` (stereo unspecified) is 61%.
The figure for `Cc1ccc2c(CC(=O)N(Cc3ccc(Cl)cc3)Cc3ccco3)coc2c1` is 99%; for `COCCCNC(=O)c1ccc(Cn2c(=O)c3ccccc3n(Cc3c(C)cc(C)cc3C)c2=O)cc1` it is 107%.
As to `COc1ccccc1NC(=O)c1cn(-c2ccccc2)nc1-c1ccccc1`, the survival is 95%.
Turning to `COC(=O)CNc1ccc(C)c(C)c1`, the survival is 67%.
With `Cc1ccc(Cn2c(SCC(=O)NCc3ccccc3)nc3ccsc3c2=O)cc1`, the survival was 92%.
On to `Cc1ccc(O)c(NC(=O)COCc2cc(-c3ccco3)on2)c1`, for which the survival is 95%.
For the molecule `COc1ccc(-c2cnc(NCc3ccc(C)cc3)n2C)cc1`, the survival was 121%.
For `CCOc1ccc2nc(N3CCCC(C(=O)Nc4ccccc4CC)C3)sc2c1` (stereo unspecified), the survival is 95%.
With `Cc1cccc(NC(=O)Cn2c(=O)n(CCc3ccccc3)c(=O)c3sc4ccccc4c32)c1`, the survival was 105%.
In the case of `Cc1nn(-c2ccccc2)c2sc(C(=O)Nc3cccc(O)c3)cc12`, the survival was 5% (active).
For the molecule `COc1ccc(-c2cc(C(=O)Nc3ccc4c(c3)OCO4)no2)cc1OC`, the survival was 65%.
`CCc1nnc(NC(=O)c2c(O)c3ccccc3n(C)c2=O)s1`: the survival was -1% (active).
To `Cc1cc(Br)ccc1NC(=O)c1coc(=O)c2ccccc12` belongs 90%; to `COc1cc(C(Nc2ccc(S(=O)(=O)N3CCCC3)cc2)C(=O)NC(C)(C)C)cc(OC)c1OC` (stereo unspecified), 77%.
As for `Cc1cccc(OCC(=O)NCCc2nc3ccccc3[nH]2)c1C`, the survival is 79%.
In the case of `CCOC(=O)c1ccc(CN(Cc2ccccc2C)S(=O)(=O)c2ccc(F)c(C(=O)Nc3cccc(OC)c3)c2)cc1`, the survival was 75%.
As for `O=C1c2ccccc2C(=O)C1(O)N1CCOCC1`, the survival is 85%.
Consider `CCCCN1CC(c2nc3ccccc3n2CCCCOc2cc(C)ccc2C)CC1=O` (stereo unspecified), for which the survival is 15% (active).
Consider `CC(=O)Nc1ccc(NC(=O)CCCn2nc(C)c3sc4ccccc4c3c2=O)cc1`, for which the survival is 83%.
In the case of `O=C(Nc1ccc(F)c(F)c1)C(c1ccccc1)N1Cc2ccccc2C1=O` (stereo unspecified), the survival is 102%.
`CCOCN(C(=O)Cn1c(COC)nc2ccccc21)c1c(C)cccc1CC`: the survival is 95%.
Regarding `CCCCN1C(=O)C(O)(c2c(C)[nH]c3ccccc23)c2ccccc21` (stereo unspecified), the survival was 51%.
Turning to `O=C(CC1C(=O)N(c2ccc(F)cc2)C(=O)N1Cc1ccc2c(c1)OCO2)Nc1ccc(F)cc1` (stereo unspecified), the survival was 72%.
Regarding `CCN1CCN(C(=O)Cn2ncc3c4ccccc4n(Cc4c(C)cc(C)cc4C)c3c2=O)CC1`, the survival was 124%.
As to `Cc1ccccc1NC(=O)c1c(C)oc2ccc(O)c(CN3CCCC(C)C3)c12` (stereo unspecified), the survival was 108%.
Consider `Cc1ccc(Cl)cc1N1CCN(C(=O)c2cn(C)c3ccc(S(=O)(=O)N4CCCC4)cc3c2=O)CC1`, for which the survival was 124%.
To `O=C(CCSCc1ccccc1Cl)NCCc1ccccc1` belongs 71%.
In the case of `COc1ccccc1NC(=O)CSc1nc(-c2ccc(C)cc2)nc2c1Cc1c(CO)cnc(C)c1O2`, the survival was 49% (active).
In the case of `O=C(Cn1cnc2onc(-c3ccc(F)cc3)c2c1=O)N1CCN(c2ccccc2F)CC1`, the survival was 76%.
As to `CCCCN1CC(c2nc3ccccc3n2CCCCOc2cccc(C)c2C)CC1=O` (stereo unspecified), the survival was 2% (active).
As for `COc1ccccc1CNC(=O)CCC1N=C2c3ccccc3N=C(SCc3ccc(C)cc3)N2C1=O` (stereo unspecified), the survival was 112%.
On to `Cc1cc(N2CCN(c3cccc(C(F)(F)F)c3)CC2)n2nc(-c3ccccc3C)nc2n1`, for which the survival was 2% (active).
On to `CCS(=O)(=O)c1ncc(N(Cc2ccco2)Cc2sccc2C)c(C(=O)Nc2ccc(C)cc2C)n1`, for which the survival is 53% (active).
Turning to `COc1ccc(CCNC(=O)Cn2c(=O)c3cccn3c3ccc(F)cc32)cc1OC`, the survival is 72%.
With `Cc1[nH]c2ccc(F)cc2c1CCNC(=O)c1cc2cc(Cl)ccc2oc1=O`, the survival was 52%.
Regarding `CCOc1ccc(-c2nonc2NC(=O)c2oc3ccc(F)cc3c2C)cc1`, the survival was 117%.
With `Cc1cc(SCC(=O)NCc2ccccc2Cl)nc(=O)[nH]1`, the survival is 96%.
To `CCc1ccccc1NC(=O)CN(Cc1ccccc1)S(=O)(=O)c1ccc2nc(C)sc2c1` belongs 102%; to `CCCCN1C(C(=O)c2ccccc2)=C(OC(=O)CC)c2ccccc2S1(=O)=O`, -4% (active); to `COc1ccc(N2CCN(C(=O)c3nc(-c4ccc(Cl)cc4)n4c3CCCCC4)CC2)cc1`, 81%.
As to `CCN1CCN(c2cc3c(cc2F)c(=O)c(S(=O)(=O)c2cc(C)cc(C)c2)cn3CC)CC1`, the survival was -1% (active).
Regarding `CC(C)CCn1nnnc1CN1CCN(Cc2ccc3c(c2)OCO3)CC1`, the survival is 69%.
With `COc1ccc2c(c1)CCc1c(C(=O)Nc3c(C)nn(Cc4ccccc4)c3C)noc1-2`, the survival is 118%.
The figure for `CCCNS(=O)(=O)c1cc(-c2nn3c(C)nnc3c3ccccc23)ccc1C` is 61%; for `O=S(=O)(NCc1ccccc1Cl)c1ccc(-c2cnc(C3CC3)o2)cc1` it is 101%; for `Cc1ccc(CN2C(=O)C(=O)c3cc(Br)cc(C)c32)cc1` it is 31% (active).
As to `CCSc1nc(-c2ccccc2)nc2c1Cc1c(CO)cnc(C)c1O2`, the survival was 93%.
The figure for `O=C(Cn1nc(-c2ccccc2)c2cnc3ccccc3c21)Nc1ccccc1` is 76%.
On to `O=S(=O)(Nc1ccc2nc(-c3cccc(Cl)c3)oc2c1)c1ccccc1`, for which the survival was 52%.
To `COc1cc(-c2noc(-c3ccc(NCc4ccco4)c([N+](=O)[O-])c3)n2)cc(OC)c1OC` belongs 49% (active); to `Cc1cccc(C(=O)Nc2nnc(S(=O)(=O)N(C)Cc3ccc(Cl)cc3)s2)c1`, 95%.
The figure for `COC(=O)c1ccc(C(=O)OC)c(NC(=O)c2c(-c3ccccc3)c(-c3ccccc3)nn(C)c2=O)c1` is 60%; for `N#CN=C(N)CSc1nc(-c2ccccc2)cc(-c2ccccc2)c1C#N` it is 56%; for `O=c1c2oc3ccccc3c2n(Cc2ccccc2F)c(=O)n1Cc1ccco1` it is 77%.
To `COc1ccc2c(c1)c1c(c(=O)n(Cc3ccccc3)c(=O)n1CC(=O)Nc1ccccc1F)n2C` belongs 109%; to `N#CC(C#N)=Cc1ccc(-c2cccc(C(F)(F)F)c2)o1`, 114%.
In the case of `COc1ccc(Cl)cc1NC(=O)CN1C(=O)C(C)(C)c2cc(S(=O)(=O)N3CCCCC3)ccc21`, the survival is 70%.
Consider `CCN(CC)S(=O)(=O)c1ccc2c(c1)N(CC(=O)Nc1cccc(C)c1C)C(=O)C1CCCN21` (stereo unspecified), for which the survival was -2% (active).
In the case of `COc1ccc(C(=O)NCC(c2cccnc2)N2CCc3ccccc3C2)cc1` (stereo unspecified), the survival is 77%.
Turning to `Cc1nc2nc(SCC(=O)NCCc3ccc(Cl)cc3)nn2c(C)c1Cc1ccccc1Cl`, the survival was 99%.
For the molecule `CCOC(=O)c1c(C)sc(-c2c(-c3ccc4c(c3)OCCO4)[nH]c3c2c(=O)n(C)c(=O)n3C)c1O`, the survival is 128%.
Regarding `Cc1ccc(C)c(Cn2c(=O)n(CC3CCC(C(=O)N4CCOCC4)CC3)c(=O)c3sccc32)c1` (stereo unspecified), the survival was 80%.
Consider `Cc1ccc(C(CC(=O)Nc2ccc(F)c(Cl)c2)N2Cc3ccccc3C2=O)cc1` (stereo unspecified), for which the survival is 88%.
The figure for `CCCCOC(=O)c1ccc(Nc2ncnc3[nH]ncc23)cc1` is 55%.
To `CCOc1cccc(C(=O)N2CCC(c3nc4ccccc4s3)CC2)c1` belongs 75%; to `CCC(C)OC(=O)/C(C#N)=C/c1ccc(-c2ccc(Br)cc2)o1` (stereo unspecified), 43% (active); to `COc1ccc(OC)c(NC(=O)Cn2c(CCC(=O)O)ccc2-c2ccccc2)c1`, 103%.
With `COc1ccc(-c2nc3cc(C)ccn3c2NC(=O)c2cccc(F)c2)cc1`, the survival is 53% (active).
As to `O=C(Nc1nnc(S(=O)(=O)N2CCc3ccccc32)s1)c1ccccc1`, the survival was 12% (active).
